Assay results: the antibiotic and cytotoxicity screens of Wong et al. (2023)
The campaign covered roughly 39,000 compounds. About 3,300 (8.5%) were called active. What follows is part of a selection rich in actives, with near analogues and random picks from the rest.

Test system: HepG2
Test: cytotoxicity call (relative viability < 0.9)
Conditions: 10 µM

Row | SMILES | cytotoxicity call
1 | C[N+](C)(C)CCCCNC(=O)[C@@H]1C[C@@H]2C(=O)N[C@@H](CCCC[N+](C)(C)C)C(=O)N2[C@@H]1c1ccc(O)cc1 | inactive
2 | C[C@@H]1CCCCO[C@@H](CN(C)Cc2ccc3c(c2)OCO3)[C@@H](C)CN([C@H](C)CO)C(=O)c2cc(NC(=O)Nc3ccc(F)cc3)ccc2O1 | inactive
3 | COc1ccc(NC(=O)N(C)C[C@H]2OCCCC[C@H](C)Oc3ccc(NS(=O)(=O)c4ccc(OC)cc4)cc3C(=O)N([C@H](C)CO)C[C@@H]2C)cc1 | inactive
4 | CC(=O)n1cc([C@@H]2C=C(C(=O)N3CCN(Cc4ccc5c(c4)OCO5)CC3)O[C@H](OCc3ccc(COC(=O)NCCCCCC(=O)NO)cc3)C2)c2ccccc21 | inactive
5 | CNC(=O)C[C@H]1C[C@@H]2CN(S(=O)(=O)c3cccnc3)C[C@@H]2O1 | inactive
6 | COc1ccc(S(=O)(=O)Nc2ccc3c(c2)C(=O)N([C@H](C)CO)C[C@@H](C)[C@H](CN(C)Cc2ccc(Cl)c(Cl)c2)OCCCC[C@H](C)O3)cc1 | active
7 | CC=NN(C)C=O | inactive
8 | Cc1ccc(S(=O)(=O)N2C[C@H](O)COC[C@@H]3O[C@@H](CC(=O)NCc4ccc(Cl)c(Cl)c4)CC[C@H]32)cc1 | inactive
9 | CN1C=C(C(=O)OCCS(C)(=O)=O)C(C(=O)OCCS(C)(=O)=O)=CC(CCCO)=C[C@@H]1C1CC1 | inactive
10 | C[C@@H]1CCCCO[C@@H](CN(C)C)[C@H](C)CN([C@@H](C)CO)C(=O)c2cc(NC(=O)Nc3cccc4ccccc34)ccc2O1 | inactive
11 | C[C@H](CO)N1C[C@H](C)[C@H](CN(C)C(=O)Nc2ccc(F)cc2)OCCCC[C@H](C)Oc2ccc(NC(=O)Nc3ccc(C(F)(F)F)cc3)cc2C1=O | inactive
12 | C[C@@H]1CN([C@@H](C)CO)C(=O)c2cc(NS(=O)(=O)c3ccc(Cl)cc3)ccc2O[C@@H]1CN(C)Cc1ccc(C(=O)Nc2ccccc2N)cc1 | active
13 | C[C@@H]1CCCCO[C@@H](CN(C)Cc2ccc(C(=O)Nc3ccccc3N)cc2)[C@@H](C)CN([C@H](C)CO)C(=O)c2cc(NS(=O)(=O)c3cccs3)ccc2O1 | active
14 | Cc1ccc(S(=O)(=O)N2C[C@H](O)COC[C@@H]3O[C@H](CC(=O)N[C@@H]4CCN(Cc5ccccc5)C4)CC[C@H]32)cc1 | inactive
15 | CC(C)c1cn(CC[C@@H]2CC[C@H](N)[C@@H](CO)O2)nn1 | inactive
16 | C[C@H](CO)N1C[C@H](C)[C@@H](CN(C)Cc2ccc3c(c2)OCO3)OCCCC[C@H](C)Oc2ccc(NC(=O)CCC(F)(F)F)cc2C1=O | inactive
17 | COc1ccc(S(=O)(=O)N(C)C[C@H]2Oc3c(NC(=O)Nc4c(C)noc4C)cccc3C(=O)N([C@H](C)CO)C[C@@H]2C)cc1 | inactive
18 | O=C(C[C@@H]1C[C@@H]2c3cc(NC(=O)c4ccc5c(c4)OCO5)ccc3O[C@@H]2[C@H](CO)O1)NCc1cccnc1 | inactive
19 | Nc1no[n+]([O-])c1-c1ccccc1 | inactive
20 | Cc1ccc(S(=O)(=O)N(C)C[C@H]2Oc3ccc(NS(C)(=O)=O)cc3C(=O)N([C@@H](C)CO)C[C@H]2C)cc1 | inactive
21 | O=C(C[C@H]1C=C[C@@H](NC(=O)CN2CCOCC2)[C@@H](CO)O1)NCCc1ccccc1 | inactive
22 | C[C@@H]1CN([C@H](C)CO)C(=O)c2cc(NC(=O)Cc3ccccc3)ccc2O[C@@H](C)CCCCO[C@@H]1CN(C)S(=O)(=O)c1ccc(F)cc1 | inactive
23 | CCCCC[C@@H](C[C@@H](CC(=O)O)O[C@H]1O[C@@H](CO)[C@@H](O[C@H]2O[C@@H](CO)[C@@H](O)[C@@H](O)[C@@H]2O)[C@@H](O)[C@@H]1O)OC(=O)C[C@H](O)C[C@H](CCCCC)O[C@H]1O[C@@H](CO)[C@@H](O)[C@@H](O)[C@@H]1O | inactive
24 | Cc1ccc2ncc(-c3ccc4cc(C)ccc4n3)cc2c1 | inactive

Row | SMILES | cytotoxicity call
25 | N#Cc1ccc(O)c(O)c1 | active
26 | COc1ccc(S(=O)(=O)N(C)C[C@H]2OCCCC[C@@H](C)Oc3ccc(NC(=O)NC4CCCCC4)cc3C(=O)N([C@@H](C)CO)C[C@@H]2C)cc1 | active
27 | Cc1noc(C)c1NC(=O)Nc1ccc2c(c1)C(=O)N([C@H](C)CO)C[C@H](C)[C@@H](CN(C)Cc1ccc(Cl)c(Cl)c1)OCCCC[C@@H](C)O2 | inactive
28 | C[C@H]1CN([C@@H](C)CO)C(=O)Cc2cc(NC(=O)Cc3cn(C)c4ccccc34)ccc2O[C@H]1CN(C)Cc1ccc(-c2ccccc2)cc1 | inactive
29 | COc1ccc(NC(=O)Nc2ccc3c(c2)C(=O)N([C@@H](C)CO)C[C@H](C)[C@H](CN(C)C(=O)Nc2ccc(C(F)(F)F)cc2)OCCCC[C@H](C)O3)cc1 | inactive
30 | COc1ccc(NC(=O)N(C)C[C@H]2OCCCC[C@H](C)Oc3ccc(NS(=O)(=O)c4cccs4)cc3C(=O)N([C@@H](C)CO)C[C@@H]2C)cc1 | inactive
31 | C[C@@H]1CCCCO[C@@H](CN(C)S(=O)(=O)c2ccccc2)[C@@H](C)CN([C@@H](C)CO)C(=O)c2cc(NC(=O)Nc3cccc4ccccc34)ccc2O1 | inactive
32 | C[C@H]1CN([C@@H](C)CO)C(=O)c2cc(NC(=O)Nc3ccccc3)ccc2O[C@H]1CN(C)Cc1ccc(C(F)(F)F)cc1 | inactive
33 | CS(=O)(=O)OCCCCOS(C)(=O)=O [listing 1 of 2 here] | inactive
34 | NCc1cn(-c2ccccc2)nc1C12CC3CC(CC(C3)C1)C2 | active
35 | COC(=O)[C@H](Cc1ccccc1)N1CC(/C=C/C2CC2)=C[C@@H]1[C@@H](O)CCn1cc(-c2ccc(C(=O)NO)cc2)nn1 | inactive
36 | Nc1ccc(S(=O)(=O)c2ccc(N)cc2)cc1 | inactive
37 | CCNc1nc(NCC)nc(C(=O)OCCO)n1 | active
38 | O=C1O[C@@H](c2ccccc2)[C@@H](c2ccccc2)N2[C@@H](c3ccc(OCCO)cc3)[C@]3(C(=O)Nc4ccc(C#CC5=CCCCC5)cc43)[C@@H](C(=O)N3CCN(c4ncccn4)CC3)[C@H]12 | inactive
39 | C[C@@H]1CN([C@H](C)CO)C(=O)c2cc(C#Cc3cccnc3)cnc2O[C@@H]1CN(C)S(=O)(=O)c1ccccc1F | inactive
40 | Cc1cc(O)c2c(c1)C(=O)c1cccc(O)c1C2=O | inactive
41 | C[C@H](CO)N1C[C@H](C)[C@@H](CN(C)S(=O)(=O)c2cccs2)OCCCC[C@H](C)Oc2ccc(NS(=O)(=O)c3cn(C)cn3)cc2C1=O | inactive
42 | C[C@@H]1CCCCO[C@@H](CN(C)C(=O)Nc2ccc(C(F)(F)F)cc2)[C@H](C)CN([C@H](C)CO)C(=O)c2cc(NC(=O)Cc3ccccc3)ccc2O1 | active
43 | C[C@@H]1CN([C@@H](C)CO)C(=O)c2cc(C#Cc3ccccc3)cnc2O[C@@H]1CN(C)C(=O)CCN1CCCCC1 | inactive
44 | COc1ccc(-c2cnc3c(c2)C(=O)N([C@@H](C)CO)C[C@@H](C)[C@H](CN(C)C(=O)Cc2ccncc2)O3)cc1 | inactive
45 | C[C@H]1CCCCO[C@@H](CN(C)Cc2ccc(C(F)(F)F)cc2)[C@@H](C)CN([C@@H](C)CO)C(=O)c2cc(NC(=O)c3ccccc3)ccc2O1 | active
46 | C[C@@H]1CCCCO[C@H](CN(C)Cc2ccncc2)[C@@H](C)CN([C@@H](C)CO)C(=O)c2cc(NC(=O)CCC(F)(F)F)ccc2O1 | inactive
47 | C[C@@H]1CCCCO[C@H](CN(C)S(=O)(=O)c2ccccc2)[C@@H](C)CN([C@@H](C)CO)C(=O)c2cc(NC(=O)Nc3cccc4ccccc34)ccc2O1 | inactive
48 | COc1ccc(S(=O)(=O)Nc2ccc3c(c2)C(=O)N([C@H](C)CO)C[C@@H](C)[C@H](CN(C)C(=O)Nc2ccc(F)cc2)OCCCC[C@@H](C)O3)cc1 | inactive

Row | SMILES | cytotoxicity call
49 | COc1ccc2c3c([nH]c2c1)[C@@H](CO)N(C[C@]13CCN(CC1)CC1CCCCC1)C(=O)Nc1c(noc1C)C | inactive
50 | Cn1c(=O)cc(N2CCC[C@@H](N)C2)n(Cc2cc(F)ccc2C#N)c1=O | inactive
51 | CC(C)NC(=O)N(C)C[C@@H]1Oc2ccc(NC(=O)CCC(F)(F)F)cc2C(=O)N([C@H](C)CO)C[C@@H]1C | inactive
52 | C[C@H](CO)N1C[C@H](C)[C@H](CN(C)C(=O)Nc2ccc(C(F)(F)F)cc2)Oc2ncc(C3=CCCC3)cc2C1=O | inactive
53 | Cc1c(-c2ccc(C(N)=O)c3[nH]c4cc(C(C)(C)O)ccc4c23)cccc1-n1cnc2ccccc2c1=O | active
54 | C[C@H](CO)N1C[C@H](C)[C@@H](CN(C)C(=O)Nc2ccc(F)cc2)Oc2ccc(NC(=O)Nc3ccc(C(F)(F)F)cc3)cc2CC1=O | active
55 | C[C@@H]1CN([C@H](C)CO)C(=O)c2cc(-c3cncnc3)cnc2O[C@H]1CN(C)C(=O)Nc1ccc2c(c1)OCO2 | inactive
56 | COCC(=O)Nc1ccc2c(c1)C(=O)N(C)C[C@@H](OC)[C@@H](C)CN(C(=O)c1ccccc1F)[C@@H](C)CO2 | inactive
57 | O=c1ccn(C2OC(CO)C(O)C2O)c(=O)[nH]1 (configuration not stated) | inactive
58 | Cc1[nH]c(=O)[nH]c(=O)c1CCC(=O)O | inactive
59 | CC(C)N1C[C@H](C)[C@@H](CN(C)Cc2ccc(Oc3ccccc3)cc2)Oc2c(NC(=O)C3CCN(C)CC3)cccc2C1=O | active
60 | CC(C)NC(=O)Nc1cccc2c1O[C@H](CN(C)Cc1ccc(Oc3ccccc3)cc1)[C@@H](C)CN([C@@H](C)CO)C2=O | active
61 | CS(=O)(=O)OCCCCOS(C)(=O)=O [listing 2 of 2 here] | inactive
62 | COc1ccc([Si](C)(C)[C@H]2[C@H](CCn3cc([C@H](O)c4ccccc4)nn3)O[C@@]3(C(=O)N(Cc4cccc(N5C(=O)c6cccc7cccc5c67)c4)c4ccccc43)[C@@H]2C)cc1 | inactive
63 | Cc1ccc(S(=O)(=O)N[C@@H]2CC[C@@H](CC(=O)N3CCC(Cc4ccccc4)CC3)O[C@@H]2CO)cc1 | inactive
64 | C[C@@H]1CN([C@@H](C)CO)S(=O)(=O)c2ccc(Br)cc2O[C@@H]1CN(C)C(=O)c1ccncc1 | inactive
65 | COc1ccc([Si](C)(C)[C@H]2[C@H](CCOC(=O)NCCCCCC(=O)NO)O[C@@]3(C(=O)N(Cc4ccccc4)c4ccc(I)cc43)[C@@H]2C)cc1 | inactive
66 | COc1ccc2c3c([nH]c2c1)[C@@H](CO)N(Cc1ccc(cc1)Cl)C[C@]13CCN(CC1)Cc1nccs1 | inactive
67 | O=C(C[C@H]1C=C[C@H](NC(=O)Cc2ccccn2)[C@@H](CO)O1)NCCCN1CCOCC1 | inactive
68 | COc1ccc(CN(C)C[C@@H]2OCCCC[C@H](C)Oc3ccc(NC(=O)Nc4cccc5ccccc45)cc3C(=O)N([C@H](C)CO)C[C@@H]2C)cc1 | inactive
69 | COc1ccc(-c2oc3cc(O[C@H]4O[C@H](CO)[C@@H](O)[C@H](O)[C@H]4O)c(OC)c(O)c3c(=O)c2OC)cc1O | inactive
70 | C[C@H](NC(=O)N(C)C[C@@H]1OCc2ccccc2-c2ccccc2C(=O)N([C@H](C)CO)C[C@@H]1C)c1ccccc1 | inactive
71 | C[C@@H]1CCCCO[C@@H](CN(C)C(=O)Nc2ccc(C(F)(F)F)cc2)[C@H](C)CN([C@H](C)CO)C(=O)c2cc(NS(=O)(=O)c3ccccc3)ccc2O1 | active
72 | CCN(CC)CCNC(=O)c1c(C)[nH]c(/C=C2/C(=O)Nc3ccc(-c4csc(-c5ccccc5)n4)cc32)c1C | active
